PubChem BioAssay
Values without a mark were called inactive. For some assays here: Results with a measured potency or affinity are listed apart. The list shows a part of the results. Activity calls are given as the source filed them.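 How the source made its calls, unless noted: active means calcium signal ratio cut to more than 3 SD under the fully stimulated control mean yet still positive, in both repeats and the primary screen; inactive means the rest.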

Tests used:
[1] = system: TRPC4 beta (transient receptor potential cation channel C4), mouse; test: TRPC4 cation channel opening, retest – cell-based, Fluo4 calcium, HEK293 TRPC4beta/mu-opioid, duplicates, 10 µM, confirmation (AID 2426;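 active means fluorescence ratio normalized to control raised more than 50% in primary screen plus both repeat runs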); conditions: Fluo4 calcium fluorescence, at 10 µM; stronger effect = higher value
[2] = system: transient receptor potential cation channel C4 beta (TRPC4), mouse; test: TRPC4 cation channel opening, second retest – cell-based, second round, Fluo4, HEK293 TRPC4beta/mu-opioid, 1 µM, confirmation (AID 2461;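 active means primary screen active and over 50% activation in each of two duplicate runs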); conditions: Fluo4 calcium fluorescence, at 1 µM; stronger effect = higher value
[3] = system: TRPC4 (transient receptor potential cation channel C4 beta), mouse; test: potentiation of DAMGO EC20 TRPC4 response – cell-based, second round, Fluo-4, HEK293 TRPC4beta/mu-opioid, 1 µM, confirmation (AID 2554;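 active means primary screen hit whose fluorescence ratio, in both repeats, exceeds the weak agonist control mean by 3 SD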); conditions: DAMGO EC20, Fluo-4 calcium flux, at 1 µM; stronger effect = higher value
[4] = system: TRPC4 beta (transient receptor potential cation channel C4), mouse; test: potentiation of DAMGO EC20 TRPC4 response – cell-based, Fluo-4, HEK293 TRPC4beta/mu-opioid, confirmation (AID 2555;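 active means primary screen hit whose calcium fluorescence ratio, in both repeats, exceeds the weak agonist control mean by 3 SD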); conditions: DAMGO EC20, Fluo-4 calcium flux, at 10 µM; stronger effect = higher value
[5] = biological target: Short transient receptor potential channel 4 (Mus musculus) (UniProt Q9QUQ5); test: blockers of DAMGO-evoked TRPC4 calcium flux – cell-based, Fluo4, HEK293 TRPC4beta/mu-opioid, confirmation (AID 2636;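 active means calcium signal cut by more than 3 SD below the full-agonist control yet still positive, in both repeats and the earlier primary screen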); conditions: at 10 µM; stronger effect = higher value
[6] = biological target: Short transient receptor potential channel 4 (Mus musculus) (UniProt Q9QUQ5); test: blockers of DAMGO-evoked TRPC4 calcium flux – cell-based, second round, Fluo4, HEK293 TRPC4beta/mu-opioid, 1 µM, confirmation (AID 2637); conditions: at 1 µM; stronger effect = higher value;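 on inhibition: percent of integrated ratio relative to wells lacking test compound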
[7] = biological target: Short transient receptor potential channel 4 (Mus musculus) (UniProt Q9QUQ5); test: calcium entry via TRPC4 opening agents – cell-based, HEK293 TRPC4/mu-opioid, Fluo-4 calcium, dose response (AID 434937;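 active means primary screen activator hit with a dose response curve and TRPC4 channel activation at any tested dose; inactive means no activation, no dose response, or not a primary hit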)
[8] = biological target: Short transient receptor potential channel 4 (Mus musculus) (UniProt Q9QUQ5); test: potentiation of DAMGO-evoked TRPC4 calcium signal – cell-based, HEK293 TRPC4/mu-opioid, Fluo-4 calcium, EC20 DAMGO, dose response (AID 434941;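 active means earlier screen potentiator hit that boosts the TRPC4 ion channel at some dose, with a dose response; inactive means no potentiation, no dose response, or not a prior hit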;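 further: calcium entry triggered by an EC20 dose of DAMGO at the co-expressed mu-opioid receptor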)
[9] = biological target: Short transient receptor potential channel 4 (Mus musculus) (UniProt Q9QUQ5); test: block of DAMGO-driven TRPC4 calcium entry – cell-based, HEK293 TRPC4/mu-opioid, Fluo-4 calcium, dose response (AID 434942;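 active means primary screen inhibitor hit that blocks the TRPC4 channel at some tested dose, yielding a dose curve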)
[10] = biological target: Short transient receptor potential channel 6 (Mus musculus) (UniProt Q61143); test: TRPC6 blockade by TRPC4 inhibitor hits – cell-based, HEK293, membrane potential dye, duplicate, selectivity assay for TRPC4 inhibitor project, confirmation (AID 434948;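 active means active in primary screen and both duplicates, each dropping signal beyond three positive-control SD with fluorescence still positive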); conditions: HEK293 TRPC6, membrane potential dye fluorescence, at 10 µM, stimulated with maximal-effect acetylcholine; stronger effect = higher value
[11] = biological target: Short transient receptor potential channel 6 (Mus musculus) (UniProt Q61143); test: TRPC6 opening by TRPC4 activator hits – cell-based, HEK293, membrane potential dye, duplicate, selectivity assay for TRPC4 activator project, confirmation (AID 434950;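 active means membrane potential signal rise above negative control mean plus 3 SD in both duplicates, also active in the earlier TRPC4 screen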); conditions: HEK293 TRPC6, membrane potential fluorescence, at 10 µM; activation: stronger effect = higher value; outcome: activation
[12] = biological target: Short transient receptor potential channel 6 (Mus musculus) (UniProt Q61143); test: positive modulators of mouse TRPC6 channel – HEK293 cells, membrane potential dye, duplicate, selectivity assay for TRPC4 potentiator project, confirmation (AID 434952;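 active means compound raising the membrane signal above positive-control mean plus 3 SD in both repeats, and a primary screen hit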); conditions: HEK293 TRPC6, membrane potential dye fluorescence, at 10 µM, maximal acetylcholine added after compound; stronger effect = higher value
[13] = biological target: Short transient receptor potential channel 4 (Mus musculus) (UniProt Q9QUQ5); test: calcium flux activators in TRPC4/5HT1a cells, counter-screen for TRPC4 activator project, cell-based, second counter screen, HEK293 TRPC4/5HT1a, Fluo-4 (AID 434977;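 active means calcium signal rise above buffer-control mean plus 5 SD in both duplicates, and also a hit in the primary screen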); conditions: Fluo-4 calcium flux, at 10 µM; stronger effect = higher value
[14] = serotonin-gated TRPC4 signal block – cell-based, second counter screen, HEK293 TRPC4/5HT1a, Fluo-4, counter-screen for TRPC4 inhibitor project, confirmation (AID 434978;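 active means primary screen active whose calcium signal fell more than 3 SD beyond the full-serotonin control mean in both duplicate plates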;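 further: serotonin given first at submaximal then at maximal dose after compound preincubation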); conditions: Fluo-4 calcium flux, at 10 µM, serotonin added to trigger calcium flux; stronger effect = higher value
[15] = system: TRPC4 (mouse), co-expressed with 5HT1a in HEK293; test: enhancement of serotonin-evoked TRPC4 response – cell-based, second counter screen, HEK293 TRPC4/5HT1a, Fluo-4, counter-screen for TRPC4 potentiator project, confirmation (AID 434979;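 active means signal rise over 3 SD above mean of control wells given weak agonist, in both repeats and first screen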); conditions: Fluo-4 calcium flux, at 10 µM, serotonin added at its EC20 dose; stronger effect = higher value
[16] = nonspecific calcium rise without TRPC4 – cell-based, HEK293 mu-opioid receptor line, counter-screen for TRPC4 activator project, confirmation (AID 449723;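 active means hit in primary screen, with calcium signal over 5 SD above buffer well mean in both duplicates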;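 further: counter screen cells carry the mu-opioid receptor alone and lack TRPC4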); conditions: HEK293 mu-opioid cells, Fluo-4 calcium fluorescence, at 10 µM; stronger effect = higher value
[17] = nonspecific potentiation of DAMGO calcium response – cell-based, HEK293 mu-opioid receptor line, counter-screen for TRPC4 allosteric potentiator project, confirmation (AID 449724;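 active means calcium signal rise more than 3 SD above the low-dose agonist control mean, in both duplicate plates and the primary screen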); conditions: HEK293 mu-opioid receptor cells, Fluo-4 calcium flux, at 10 µM, compound added before EC20 DAMGO stimulus; stronger effect = higher value
[18] = parental CHO-K1 cell activation, no KCNQ2 – FluxOR thallium flux, duplicate, counter-screen for KCNQ2 potentiator project, confirmation (AID 2282;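 active means signal rise of at least 3 SD above the untreated control mean, in both duplicate wells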;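 further: counter screen of KCNQ2 potentiator hits so any rise reflects channel-independent effects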); conditions: parental CHO-K1 cells, FluxOR thallium flux fluorescence; at 10 µM; stronger effect = higher value; zero = vehicle mean+3SD, 100% = vehicle-minus-blank window
[19] = biological target: Potassium voltage-gated channel subfamily KQT member 1 (Homo sapiens) (UniProt P51787); test: KCNQ1 activation in stable CHO cells – cell-based, FluxOR thallium flux, selectivity assay for KCNQ2 potentiator project, confirmation (AID 2283;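 active means fluorescence ratio rise of at least 3 SD of vehicle wells above their mean, in both replicate wells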;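 further: 0% = vehicle mean plus 3 SD and 100% = vehicle minus unstimulated blank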); conditions: FluxOR thallium flux fluorescence, at 10 µM, stronger effect = higher value, beyond 3SD, as % of vehicle-control signal
[20] = biological target: Potassium voltage-gated channel subfamily KQT member 2 (Rattus norvegicus) (UniProt O88943); test: KCNQ2 potassium channel activity enhancers – cell-based, CHO, FluxOR thallium flux, duplicate, confirmation (AID 2287;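 active means fluorescence ratio rising 3 SD or more over the vehicle control mean in both replicates, plus primary screen hit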;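 further: peak minus minimum thallium fluorescence divided by baseline after K/Tl stimulus; 0% = vehicle mean plus 3 SD and 100% = vehicle minus unstimulated blank difference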); conditions: CHO-KCNQ2 cells, FluxOR thallium flux fluorescence; at 10 µM; stronger effect = higher value
Sequence of Potassium voltage-gated channel subfamily KQT member 2 (Rattus norvegicus) (O88943 whole entry, looked up): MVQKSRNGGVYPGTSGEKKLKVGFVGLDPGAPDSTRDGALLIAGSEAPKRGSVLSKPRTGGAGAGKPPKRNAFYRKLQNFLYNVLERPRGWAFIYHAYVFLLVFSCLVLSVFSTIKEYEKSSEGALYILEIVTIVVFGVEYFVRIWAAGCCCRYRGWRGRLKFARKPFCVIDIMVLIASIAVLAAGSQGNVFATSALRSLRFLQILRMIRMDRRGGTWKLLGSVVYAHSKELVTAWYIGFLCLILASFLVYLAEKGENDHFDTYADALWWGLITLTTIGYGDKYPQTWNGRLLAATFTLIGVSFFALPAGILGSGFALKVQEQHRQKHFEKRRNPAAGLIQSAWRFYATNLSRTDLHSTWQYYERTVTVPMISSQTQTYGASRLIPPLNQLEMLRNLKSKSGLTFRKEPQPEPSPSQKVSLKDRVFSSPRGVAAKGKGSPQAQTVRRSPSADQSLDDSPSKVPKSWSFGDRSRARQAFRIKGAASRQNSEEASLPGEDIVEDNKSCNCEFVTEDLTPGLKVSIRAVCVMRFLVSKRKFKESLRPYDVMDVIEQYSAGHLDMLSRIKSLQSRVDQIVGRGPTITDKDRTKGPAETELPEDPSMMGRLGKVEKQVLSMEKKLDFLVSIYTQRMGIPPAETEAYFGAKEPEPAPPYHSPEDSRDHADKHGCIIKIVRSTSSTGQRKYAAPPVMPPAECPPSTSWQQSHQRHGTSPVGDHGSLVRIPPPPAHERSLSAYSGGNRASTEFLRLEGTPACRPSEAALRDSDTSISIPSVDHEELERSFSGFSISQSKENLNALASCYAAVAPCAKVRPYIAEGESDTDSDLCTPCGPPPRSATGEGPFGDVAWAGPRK

Sequence of Short transient receptor potential channel 4 (Mus musculus) (Q9QUQ5 whole entry, looked up): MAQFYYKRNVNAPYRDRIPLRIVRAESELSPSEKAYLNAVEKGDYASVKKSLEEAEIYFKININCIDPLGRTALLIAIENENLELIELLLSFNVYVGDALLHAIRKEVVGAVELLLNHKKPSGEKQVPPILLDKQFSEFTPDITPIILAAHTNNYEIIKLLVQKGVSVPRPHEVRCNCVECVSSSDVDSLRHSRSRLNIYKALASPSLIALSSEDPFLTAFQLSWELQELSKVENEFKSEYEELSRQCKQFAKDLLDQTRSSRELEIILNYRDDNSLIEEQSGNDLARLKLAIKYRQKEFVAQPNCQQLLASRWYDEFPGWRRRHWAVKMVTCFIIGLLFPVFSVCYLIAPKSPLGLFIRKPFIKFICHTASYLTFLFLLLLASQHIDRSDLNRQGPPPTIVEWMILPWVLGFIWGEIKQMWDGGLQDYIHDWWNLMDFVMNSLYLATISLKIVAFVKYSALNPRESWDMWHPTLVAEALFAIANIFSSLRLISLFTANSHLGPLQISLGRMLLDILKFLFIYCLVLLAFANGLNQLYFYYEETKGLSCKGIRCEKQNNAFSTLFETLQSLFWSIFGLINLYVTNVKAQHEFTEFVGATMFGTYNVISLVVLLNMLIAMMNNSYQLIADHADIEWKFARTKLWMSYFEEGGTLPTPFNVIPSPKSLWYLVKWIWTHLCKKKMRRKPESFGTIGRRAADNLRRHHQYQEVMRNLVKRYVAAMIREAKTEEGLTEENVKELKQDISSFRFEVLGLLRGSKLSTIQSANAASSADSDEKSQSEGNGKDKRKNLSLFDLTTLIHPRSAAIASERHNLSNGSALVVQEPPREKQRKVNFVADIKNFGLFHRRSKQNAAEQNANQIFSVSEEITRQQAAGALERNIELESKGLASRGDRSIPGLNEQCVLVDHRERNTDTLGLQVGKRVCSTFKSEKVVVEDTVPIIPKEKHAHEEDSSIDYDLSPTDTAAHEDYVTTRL
Sequence of Short transient receptor potential channel 6 (Mus musculus) (Q61143 whole entry, looked up): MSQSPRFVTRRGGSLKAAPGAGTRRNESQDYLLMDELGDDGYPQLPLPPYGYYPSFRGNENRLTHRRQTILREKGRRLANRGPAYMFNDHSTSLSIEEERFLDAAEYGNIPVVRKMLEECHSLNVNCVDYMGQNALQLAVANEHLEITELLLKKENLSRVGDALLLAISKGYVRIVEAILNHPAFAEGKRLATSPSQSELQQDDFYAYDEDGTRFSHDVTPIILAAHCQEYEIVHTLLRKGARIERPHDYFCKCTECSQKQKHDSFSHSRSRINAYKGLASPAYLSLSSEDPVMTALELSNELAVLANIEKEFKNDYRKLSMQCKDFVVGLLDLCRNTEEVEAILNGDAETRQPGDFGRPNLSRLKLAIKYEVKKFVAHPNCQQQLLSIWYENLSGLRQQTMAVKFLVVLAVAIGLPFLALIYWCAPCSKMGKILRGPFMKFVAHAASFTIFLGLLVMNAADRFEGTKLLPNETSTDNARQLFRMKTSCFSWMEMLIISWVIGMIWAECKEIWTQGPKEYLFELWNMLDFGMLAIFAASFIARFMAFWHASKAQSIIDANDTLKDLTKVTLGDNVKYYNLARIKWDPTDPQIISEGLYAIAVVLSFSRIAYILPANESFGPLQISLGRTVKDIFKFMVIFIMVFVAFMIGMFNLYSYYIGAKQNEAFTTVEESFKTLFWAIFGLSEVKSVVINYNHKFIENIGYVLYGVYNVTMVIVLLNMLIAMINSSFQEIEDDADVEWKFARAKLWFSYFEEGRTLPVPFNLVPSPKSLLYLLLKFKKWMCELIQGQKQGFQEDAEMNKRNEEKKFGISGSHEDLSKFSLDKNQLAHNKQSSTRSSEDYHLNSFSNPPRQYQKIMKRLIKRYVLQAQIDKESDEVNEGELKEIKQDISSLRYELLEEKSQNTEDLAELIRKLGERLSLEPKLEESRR
Sequence of Potassium voltage-gated channel subfamily KQT member 1 (Homo sapiens) (P51787 whole entry, looked up): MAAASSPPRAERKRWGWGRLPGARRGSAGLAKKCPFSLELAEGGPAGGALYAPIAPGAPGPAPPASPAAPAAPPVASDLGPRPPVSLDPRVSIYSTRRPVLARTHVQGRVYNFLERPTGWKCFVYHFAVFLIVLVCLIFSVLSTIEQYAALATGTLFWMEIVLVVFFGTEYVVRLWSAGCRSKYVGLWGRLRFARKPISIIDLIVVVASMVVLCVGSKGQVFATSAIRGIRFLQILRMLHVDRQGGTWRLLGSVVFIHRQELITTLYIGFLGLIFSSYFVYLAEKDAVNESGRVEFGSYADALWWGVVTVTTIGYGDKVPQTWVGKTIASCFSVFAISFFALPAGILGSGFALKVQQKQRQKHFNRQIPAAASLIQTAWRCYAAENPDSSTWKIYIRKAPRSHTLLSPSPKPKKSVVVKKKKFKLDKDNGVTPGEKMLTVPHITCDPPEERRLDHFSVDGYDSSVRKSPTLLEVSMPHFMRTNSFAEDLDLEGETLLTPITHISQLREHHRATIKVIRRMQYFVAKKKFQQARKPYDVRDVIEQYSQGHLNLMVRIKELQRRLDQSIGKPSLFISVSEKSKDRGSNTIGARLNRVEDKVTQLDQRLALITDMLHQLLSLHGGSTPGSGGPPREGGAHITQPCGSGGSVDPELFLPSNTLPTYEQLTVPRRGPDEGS

In the case of `COC(=O)c1ccc(NC(=O)CCN2CCN(Cc3ccccc3)CC2)cc1`, the outcome [1] is reported as “inactive”, the outcome [2] is reported as “inactive” and the potentiation [3] is reported as 25% (active). The outcome [4] was “inactive”, the outcome [5] was “inactive” and the outcome [6] was “inactive”. For the same compound, the outcome [7] was “inactive”, the outcome [8] was “inactive” and the outcome [9] was “inactive”. For the same compound, the outcome [10] was “inactive”, the outcome [11] was “inactive” and the outcome [12] was “inactive”. For the same compound, the outcome [13] was “inactive”, the outcome [14] was “inactive” and the potentiation [15] was 12.9% (active). The outcome [16] was “inactive” and the outcome [17] was “inactive”.
With `COc1ccccc1OCC(=O)Nc1ccc(Cl)cc1` the outcome [1] was “inactive”, the outcome [2] was “inactive” and the outcome [3] was “inactive”. For the same compound, the outcome [4] was “inactive”, the inhibition [5] was 52% (active) and the inhibition [6] was 41% (active). For the same compound, the outcome [7] was “inactive”, the outcome [8] was “inactive” and the outcome [9] was “inactive”. The outcome [10] was “inactive”, the outcome [11] was “inactive” and the outcome [12] was “inactive”. The outcome [13] was “inactive”, the outcome [14] was “inactive” and the outcome [15] was “inactive”. For the same compound, the outcome [16] was “inactive” and the outcome [17] was “inactive”.
In the case of `CC1CCN(CCCCOc2ccc([N+](=O)[O-])cc2)CC1`, the outcome [1] is reported as “inactive”, the outcome [2] is reported as “inactive” and the outcome [3] is reported as “inactive”. The outcome [4] was “inactive”, the outcome [5] was “inactive” and the outcome [6] was “inactive”. The outcome [7] was “inactive”, the outcome [8] was “inactive” and the outcome [9] was “inactive”. For the same compound, the outcome [10] was “inactive”, the outcome [11] was “inactive” and the outcome [12] was “inactive”. The outcome [13] was “inactive”, the outcome [14] was “inactive” and the outcome [15] was “inactive”. The outcome [16] was “inactive” and the outcome [17] was “inactive”.
In the case of `Cc1oc(-c2ccc(Cl)cc2)nc1CS(=O)CC(=O)NCCCN(C)C1CCCCC1` (configuration not stated), the outcome [1] is reported as “inactive”, the outcome [2] is reported as “inactive” and the outcome [3] is reported as “inactive”. The outcome [4] was “inactive”, the outcome [5] was “inactive” and the outcome [6] was “inactive”. For the same compound, the outcome [7] was “inactive”, the outcome [8] was “inactive” and the outcome [9] was “inactive”. For the same compound, the outcome [10] was “inactive”, the outcome [11] was “inactive” and the outcome [12] was “inactive”. The outcome [13] was “inactive”, the outcome [14] was “inactive” and the outcome [15] was “inactive”. For the same compound, the outcome [16] was “inactive” and the outcome [17] was “inactive”.
In the case of `CN(C)CCCCOc1cccc(Br)c1`, the outcome [1] is reported as “inactive”, the outcome [2] is reported as “inactive” and the outcome [3] is reported as “inactive”. The outcome [4] was “inactive”, the outcome [5] was “inactive” and the outcome [6] was “inactive”. The outcome [7] was “inactive”, the outcome [8] was “inactive” and the outcome [9] was “inactive”. The outcome [10] was “inactive”, the outcome [11] was “inactive” and the outcome [12] was “inactive”. For the same compound, the outcome [13] was “inactive”, the outcome [14] was “inactive” and the potentiation [15] was 20% (active). For the same compound, the outcome [16] was “inactive” and the outcome [17] was “inactive”.
With `Cc1cc(Br)cc(C)c1OCCCCN(C)C` the outcome [1] was “inactive”, the outcome [2] was “inactive” and the potentiation [3] was 23% (active). The outcome [4] was “inactive”, the outcome [5] was “inactive” and the outcome [6] was “inactive”. For the same compound, the outcome [7] was “inactive”, the outcome [8] was “inactive” and the outcome [9] was “inactive”. For the same compound, the outcome [10] was “inactive”, the outcome [11] was “inactive” and the outcome [12] was “inactive”. The outcome [13] was “inactive”, the outcome [14] was “inactive” and the potentiation [15] was 23.5% (active). The outcome [16] was “inactive” and the outcome [17] was “inactive”.
For `Cc1ccc(CS(=O)(=O)c2ncc(Cl)c(C(=O)Nc3nnc(C)s3)n2)cc1`, the activity increase over 3SD of controls [18] was 30.6% (active), the activation over 3SD threshold [19] was 79.7% (active) and the potentiation, less the hit threshold [20] was -85.4%.
For `Cc1cc(C)nc(NNS(=O)(=O)c2ccc(F)c(Cl)c2)n1`, the outcome [1] was “inactive”, the outcome [2] was “inactive” and the outcome [3] was “inactive”. For the same compound, the outcome [4] was “inactive”, the outcome [5] was “inactive” and the outcome [6] was “inactive”. The outcome [7] was “inactive”, the outcome [8] was “inactive” and the outcome [9] was “inactive”. For the same compound, the outcome [10] was “inactive”, the outcome [11] was “inactive” and the outcome [12] was “inactive”. For the same compound, the outcome [13] was “inactive”, the outcome [14] was “inactive” and the potentiation [15] was 6.83% (active). For the same compound, the outcome [16] was “inactive” and the outcome [17] was “inactive”.
